# Reference: the supplement of paper PMC8728848
# Many of the other results were omitted from the sample, so the strongest signals are more common in it than they were.
# Columns and labels:
# Experiment in all cases: glycan array binding signal (z-score within array); higher = stronger binding
# Details in all cases: glycan notation: IUPAC condensed, linker removed
# [1] = target: Gal(b1-4)GlcNAc(b1-3)Gal(b1-4)GlcNAc(b1-3)[Gal(b1-4)GlcNAc(b1-3)Gal(b1-4)GlcNAc(b1-6)]GalNAc
# How it was run: (§1)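 Columns mapping to the same glycan were averaged after glycan names were converted to IUPAC-condensed notation. The data come from 3228 arrays in the Consortium for Functional Glycomics database, limited to those with an available protein sequence. Binding is reported as a within-array Z-score averaged across arrays of one protein sequence and across linkers.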
# [2] = target: Gal(b1-4)GlcNAc(b1-3)Gal(b1-4)GlcNAc(b1-6)[Gal(b1-3)]GalNAc
# How it was run: as §1
# Gal3S(b1-3)GlcNAc = target: Gal3S(b1-3)GlcNAc
# How it was run: as §1
# Gal3S4S(b1-4)GlcNAc = target: Gal3S4S(b1-4)GlcNAc
# How it was run: as §1
# GalNAc3S(b1-4)GlcNAc3S = target: GalNAc3S(b1-4)GlcNAc3S
# How it was run: as §1
# [3] = target: GlcNAc(b1-2)[GlcNAc(b1-4)]Man(a1-3)[GlcNAc(b1-4)][GlcNAc(b1-2)[GlcNAc(b1-6)]Man(a1-6)]Man(b1-4)GlcNAc(b1-4)[Fuc(a1-6)]GlcNAc
# How it was run: as §1
# GlcNAc(b1-3)Fuc = target: GlcNAc(b1-3)Fuc
# How it was run: as §1
# [4] = target: GlcNAc(b1-3)Gal(b1-4)GlcNAc
# How it was run: as §1
# GlcNAc(b1-4)GlcNAc = target: GlcNAc(b1-4)GlcNAc
# How it was run: as §1
# [5] = target: Kdn(a2-3)Gal(b1-4)[Fuc(a1-3)]GlcNAc
# How it was run: as §1
# [6] = target: Man(a1-2)Man(a1-2)Man(a1-6)[Man(a1-3)]Man
# How it was run: as §1
# [7] = target: Man(a1-2)Man(a1-3)[Man(a1-2)Man(a1-6)]Man(a1-6)[Man(a1-2)Man(a1-2)Man(a1-3)]Man
# How it was run: as §1
# MurNAc(b1-4)GlcNAc = target: MurNAc(b1-4)GlcNAc
# How it was run: as §1
# [8] = target: Neu5Ac(a2-3)Gal(b1-3)GlcNAc(b1-2)Man(a1-3)[Neu5Ac(a2-3)Gal(b1-3)GlcNAc(b1-2)Man(a1-6)]Man(b1-4)GlcNAc(b1-4)GlcNAc
# How it was run: as §1
# [9] = target: Neu5Ac(a2-3)Gal(b1-3)GlcNAc(b1-3)GalNAc
# How it was run: as §1
# [10] = target: Neu5Ac(a2-3)Gal(b1-3)GlcNAc(b1-4)Gal(b1-4)Glc
# How it was run: as §1
# [11] = target: Neu5Ac(a2-3)Gal(b1-3)[Fuc(a1-4)]GlcNAc(b1-3)Gal(b1-3)[Fuc(a1-4)]GlcNAc
# How it was run: as §1
# [12] = target: Neu5Ac(a2-3)Gal(b1-4)GlcNAc(b1-3)Gal
# How it was run: as §1
# [13] = target: Neu5Ac(a2-3)Gal(b1-4)GlcNAc(b1-6)[Gal(b1-3)]GalNAc
# How it was run: as §1
# [14] = target: Neu5Ac(a2-3)Gal(b1-4)[Fuc(a1-3)]GlcNAc(b1-6)[Gal(b1-3)]GalNAc
# How it was run: as §1
# [15] = target: Neu5Ac(a2-3)[GalNAc(b1-4)]Gal(b1-4)GlcNAc(b1-3)GalNAc
# How it was run: as §1
# [16] = target: Neu5Ac(a2-6)Gal(b1-4)GlcNAc(b1-2)Man(a1-3)[Neu5Ac(a2-3)Gal(b1-4)GlcNAc(b1-2)Man(a1-6)]Man(b1-4)GlcNAc(b1-4)GlcNAc
# How it was run: as §1
# [17] = target: Neu5Ac(a2-6)Gal(b1-4)GlcNAc(b1-2)[Neu5Ac(a2-6)Gal(b1-4)GlcNAc(b1-4)]Man(a1-3)[GlcNAc(b1-4)][Neu5Ac(a2-6)Gal(b1-4)GlcNAc(b1-4)Man(a1-6)]Man(b1-4)GlcNAc(b1-4)GlcNAc
# How it was run: as §1
# [18] = target: Neu5Ac(a2-6)Gal(b1-4)GlcNAc(b1-2)[Neu5Ac(a2-6)Gal(b1-4)GlcNAc(b1-6)]Man(a1-6)[Neu5Ac(a2-6)Gal(b1-4)GlcNAc(b1-2)Man(a1-3)][GlcNAc(b1-4)]Man(b1-4)GlcNAc(b1-4)GlcNAc
# How it was run: as §1
# [19] = target: Neu5Ac(a2-8)Neu5Ac(a2-3)Gal(b1-4)Glc
# How it was run: as §1
# [20] = target: Neu5Ac(a2-8)Neu5Ac(a2-8)Neu5Ac(a2-8)Neu5Ac(a2-3)[GalNAc(b1-4)]Gal(b1-4)Glc
# How it was run: as §1
# [21] = target: Neu5Ac9Ac(a2-3)Gal(b1-4)GlcNAc
# How it was run: as §1
binder,measurement,setting,value
"DC-Sign (Homo sapiens), Q9NNX6 (protein) MSDSKEPRLQQLGLLEEEQLRGLGFRQTRGYKSLAGCLGHGPLVLQLLSFTLLAGLLVQVSKVPSSISQEQSRQDAIYQNLTQLKAAVGELSEKSKLQEIYQELTQLKAAVGELPEKSKLQEIYQELTRLKAAVGELPEKSKLQEIYQELTWLKAAVGELPEKSKMQEIYQELTRLKAAVGELPEKSKQQEIYQELTRLKAAVGELPEKSKQQEIYQELTRLKAAVGELPEKSKQQEIYQELTQLKAAVERLCHPCPWEWTFFQGNCYFMSNSQRNWHDSITACKEVGAQLVVIKSAEEQNFLQLQSSRSNRFTWMGLSDLNQEGTWQWVDGSPLLPSFKQYWNRGEPNNVGEEDCAEFSGNGWNDDKCNLAKFWICKKSAASCSRDEEQFLSPAPATPNPPPA",glycan array binding signal (z-score),[1],-0.146
same,glycan array binding signal (z-score),[2],-0.097
same,glycan array binding signal (z-score),Gal3S(b1-3)GlcNAc,-0.136
same,glycan array binding signal (z-score),Gal3S4S(b1-4)GlcNAc,-0.195
same,glycan array binding signal (z-score),GalNAc3S(b1-4)GlcNAc3S,-0.101
same,glycan array binding signal (z-score),[3],-0.179
same,glycan array binding signal (z-score),GlcNAc(b1-3)Fuc,-0.17
same,glycan array binding signal (z-score),[4],-0.089
same,glycan array binding signal (z-score),GlcNAc(b1-4)GlcNAc,-0.109
same,glycan array binding signal (z-score),[5],-0.1
same,glycan array binding signal (z-score),[6],4.51
same,glycan array binding signal (z-score),[7],8.32
same,glycan array binding signal (z-score),MurNAc(b1-4)GlcNAc,0.01
same,glycan array binding signal (z-score),[8],-0.202
same,glycan array binding signal (z-score),[9],-0.142
same,glycan array binding signal (z-score),[10],-0.183
same,glycan array binding signal (z-score),[11],1.83
same,glycan array binding signal (z-score),[12],-0.186
same,glycan array binding signal (z-score),[13],-0.171
same,glycan array binding signal (z-score),[14],-0.164
same,glycan array binding signal (z-score),[15],-0.171
same,glycan array binding signal (z-score),[16],-0.097
same,glycan array binding signal (z-score),[17],-0.183
same,glycan array binding signal (z-score),[18],-0.167
same,glycan array binding signal (z-score),[19],-0.177
same,glycan array binding signal (z-score),[20],-0.19
same,glycan array binding signal (z-score),[21],-0.175
